# Methyltransferases: Primary Screen for Target Class Profiling of Small Molecule Inhibitors of Methyltransferases. AID 1745853, 2022. calls only at 40 µM. 25,000 tested, 3.9% active. purified enzyme, MTase-Glo SAH luminescence; stronger effect = lower value; call rule not given here
#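 Each enzyme was assayed with SAM and its substrate. SAH formation detected by MTase-Glo luminescence; single-point 40 uM screen[…].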
# * = called active by the depositor; i = inactive; + = active, no number; ! = repeats disagree. The full list was thinned out, with hits kept by preference. % is set by controls: 0 for no effect and ±100 for the full control effect.
SMILES,Methyltransferases
COc1ccc(-c2cccc(C(=O)NC3CCOCC3)c2)nn1,i
COc1cccc(CN2CC(=O)N(Cc3ccc(F)cc3)c3ccccc3S2(=O)=O)c1,i
CNC(=O)c1ccccc1Nc1nc(Nc2ccc3c(c2OC)CCCC(N2CCN(CCO)CC2)C3)ncc1Cl (stereo not drawn),+
COc1cc(/C=C/C(=O)OC2CC(C)=C(C(=O)O)/C2=C/CO[C@@H]2O[C@H](CO)[C@@H](O)[C@H](O)[C@H]2O)ccc1O (stereo partly drawn),i
COc1cccc(N2C(=O)c3cc(C(C)(C)C)nn3CC2(C)C(=O)NC2CCCCCC2)c1 (stereo not drawn),i
COc1ccc(Cl)cc1NC(=O)N1CCn2cccc2C1Cc1ccccc1 (stereo not drawn),i
CCCNC(=O)c1ncn2c1C(=O)N(C1CC1)C(C)(C(=O)NCc1ccc(F)cc1)C2 (stereo not drawn),i
COc1ccc2nc3n[nH]c(C)c3c(NCCOCCO)c2c1,+
Cc1cc2c(cc3n2CC(C)(C(=O)NC2CCCCC2)N(Cc2ccco2)C3=O)o1 (stereo not drawn),i
CC(CN1C(=O)c2ccc(-c3ccccc3)n2CC1(C)C(=O)NC1CCCC1)c1ccccc1 (stereo not drawn),i
Cn1ccnc1CN1C(=O)CO[C@H]2CN(C(=O)c3cnccn3)C[C@H]21,i
Cn1c(CNc2ccc(C(=N)N)cc2)nc2cc(C(=O)N(CCC(=O)O)c3ccccn3)ccc21,+
COc1cccc(-n2nc(C(=O)O)cc2-c2ccc(C3CCCCC3)c(Cl)c2)c1,+
CC(C)(C)c1cc2n(n1)CC(C)(C(=O)NC1CCCCCC1)N(Cc1ccccc1F)C2=O (stereo not drawn),i
Cc1cccc(NC(=O)Cn2nc3n(C(C)C)c(=O)c4ccc(C(=O)NCC(C)C)cc4n3c2=O)c1,i
COc1cc(Nc2c(C#N)cnc3cc(OCCCN4CCN(C)CC4)c(OC)cc23)c(Cl)cc1Cl,+
Cc1ccc(C)c(N2C(=O)c3cc4occc4n3CC2(C)C(=O)NC2CCCC(C)C2C)c1 (stereo not drawn),i
CN(C)c1ccc2c(c1)OC(N)=C(C#N)C2c1cccc(C(F)(F)F)c1 (stereo not drawn),i
O=c1c(O)c(-c2ccc(O)c(O)c2)oc2cc(O)cc(O)c12,+!
CCc1csc(CNc2cc(C3CC(O)C3)nc(N)n2)n1 (stereo not drawn),i
Cc1cc(C)c2[nH]c(C(=O)N(C)Cc3ccccc3-n3cccn3)c(C)c2c1,i
OC[C@@]1(O)CO[C@@H](OC[C@H]2O[C@@H](Oc3ccccc3)[C@H](O)[C@@H](O)[C@@H]2O)[C@@H]1O,i
Cc1cccc(CN2C(=O)c3ccc(-c4ccco4)n3CC2(C)C(=O)NCc2ccc(Cl)cc2)c1 (stereo not drawn),i
CCC(C)(O)C(O)C(=O)OCc1ccc(O[C@@H]2O[C@H](CO)[C@@H](O)[C@H](O)[C@H]2O)c(OC)c1 (stereo partly drawn),i
COc1ccc(Cl)cc1NS(=O)(=O)c1ccc2[nH]c(=O)[nH]c2c1,i
SMILES,Methyltransferases
C[C@@H](Oc1cc(-n2cnc3ccc(OC4CCN(C)CC4)cc32)sc1C(N)=O)c1ccccc1C(F)(F)F,+
COc1ccc(NC(=O)Cn2nc3n(CCc4ccccc4)c(=O)c4ccccc4n3c2=O)cc1,i
CN1CCN(CCN2C(=O)c3ccc(-c4ccco4)n3CC2(C)C(=O)NC2CCCCC2)CC1 (stereo not drawn),i
CCCCC(=O)N(C)CC1CCOC1 (stereo not drawn),i
O=C(Nc1cccc(F)c1)N1CCn2cccc2C1Cc1ccccc1 (stereo not drawn),i
Cn1c(=O)n(C)c2cc(S(=O)(=O)Nc3ccccc3)c(Cl)cc21,i
CCn1ccc(C(=O)N2CCc3nc(NC)nc(C(=O)N4CCCC4)c3C2)n1,i
CN1CCN(CCCNC(=O)CCc2nnc3n(Cc4ccccc4Cl)c(=O)c4ccccc4n23)CC1,i
O=C(CCc1nnc2n(Cc3ccccc3Cl)c(=O)c3ccccc3n12)N1CCC(Cc2ccccc2)CC1,i
Cc1cnc(CC2CCN(C(=O)Nc3ccc4c(c3)OCCO4)C2)n1C1CC1 (stereo not drawn),i
Nc1ncnc2c1ncn2[C@@H]1O[C@H](CO)C[C@H]1O,i
Cn1ncc2c(C(=O)NC3CCCCCC3)cc(C(C)(C)C)nc21,i
O=C1Cc2c([nH]c3ccc(Br)cc23)-c2ncccc2N1,+
CCCC1c2cccn2CCN1C(=O)Nc1ccccc1 (stereo not drawn),i
C[C@H](/C=C/[C@@]1(O)[C@H](C)CC(=O)CC1(C)C)O[C@@H]1O[C@H](CO[C@@H]2OC[C@@H](O)[C@H](O)[C@H]2O)[C@@H](O)[C@H](O)[C@H]1O,i
CCCc1nc(C(=O)N[C@H]2COC[C@H]2Cc2cc(C)no2)cs1,i
COc1ccc2c(c1)c(CN1C[C@@H](CO)[C@H](c3nc(C)no3)C1)cn2C,i
Nc1nc(Nc2ccc(S(N)(=O)=O)cc2)n(C(=S)Nc2c(F)cccc2F)n1,i
CCCc1cc2c(N3CCN(C4=NCC(C)(C)S4)CC3)ncnc2s1,+
C[C@H]1CCN2C[C@]34C[C@@]5(C(=O)Nc6c5ccc5c6OC=CC(C)(C)O5)C(C)(C)C3C[C@]12C(=O)N4C (stereo partly drawn),i
CN(C)c1ccc(-c2nnc3n(Cc4ccc(F)cc4)c(=O)c4ccccc4n23)cc1,i
CC(C)CNC(=O)c1ccc2c(=O)n(C(C)C)c3nn(CC(=O)Nc4ccc(Cl)cc4)c(=O)n3c2c1,i
COc1ccc2cc3n(c2c1)CC(C)(C(=O)NC1CCCCC1)N(C1CCCC1)C3=O (stereo not drawn),i
CC(C)NC(=O)c1ccc2c(=O)n(C(C)C)c3nn(Cc4ccccc4)c(=O)n3c2c1,i
CCc1ccccc1NC(=O)Cn1nc2n(C)c(=O)c3ccc(C(=O)NC(C)CC)cc3n2c1=O (stereo not drawn),i
c1cc(N[C@@H]2CCNC2)nc(-c2cnc3ccc(-c4cn[nH]c4)cn23)c1,+
COc1ccc(OC)c(CN2C(=O)c3cc4ccccc4n3CC2(C)C(=O)NCCC(C)C)c1 (stereo not drawn),i
O=C(Cn1c(=O)oc2cc(S(=O)(=O)N3CCCC3)ccc21)NCCC1=CCCCC1,i

# High-throughput results from PubChem BioAssay.
